Test [1] can be described thus: A549 cell viability effects, profiling panel, calcein-AM fluorescence, 48 h, basal (AID 1162). Particulars: higher = more signal.
Test [2] is described as follows: adipocyte viability effects, profiling panel, cell-based, 3T3-L1 adipocytes, calcein-AM fluorescence, 48 h, basal (AID 1163). Particulars: 3T3-L1 adipocytes viability, higher = more signal.
Test [3] in a line: HepG2 cell viability effects, profiling panel, calcein-AM fluorescence, 48 h, basal (AID 1164). Particulars: higher = more signal.
Test [4] is described as follows: MM1S cell viability effects, profiling panel, calcein-AM fluorescence, 48 h, basal (AID 1165).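 Note: viability of MM1S multiple myeloma cells under basal unstimulated conditions.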 Particulars: higher = more signal.
Test [5] can be described thus: basal RPMI8226 viability, no added stimulus, profiling panel, cell-based, calcein-AM fluorescence, 48 h, PK04 Diversity Set (AID 1166).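 Note: cells grown under basal conditions without added stimulus.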 Particulars: RPMI8226 myeloma viability, higher = more signal.
A short description of test [6]: basal HepG2 mitochondrial membrane potential changes, profiling panel, cell-based, JC-1 fluorescence, 24 h, 100 nL compound (AID 1167). Particulars: higher = more signal.
Test [7] is described as follows: basal 3T3-L1 adipocyte mitochondrial potential changes, profiling panel, cell-based, JC-1 fluorescence, 3T3-L1 adipocytes, 24 h, 100 nL compound (AID 1168). Particulars: JC-1 mitochondrial fluorescence, higher = more signal, called active from +8 up or from −8 down.
A short description of test [8]: basal RPMI8226 mitochondrial membrane potential changes, profiling panel, cell-based, JC-1 fluorescence, 24 h, 100 nL compound (AID 1169). Particulars: RPMI8226 myeloma, JC-1 mitochondrial potential fluorescence, higher = more signal.
Test [9] can be described thus: basal MM1S mitochondrial membrane potential changes, profiling panel, cell-based, JC-1 fluorescence, 24 h, 100 nL compound (AID 1170). Particulars: higher = more signal.
Test [10] can be described thus: A549 lung cancer cell viability effects, profiling panel, resazurin fluorescence, 24 h, PK04 Diversity Set (AID 1171). Particulars: higher = more signal, called active from +8 up or from −8 down.

Each structure is given as a SMILES string. Calls of active or inactive are those of the source.

The source of these data is PubChem BioAssay.
Note: test concentration not given here.

Consider `C=CCC(OC(C)=O)[C@@H]1[C@@H](N(Cc2ccc(-c3cccc(C(F)(F)F)c3)o2)C(=O)c2cccc3ccccc23)c2cc(OCCCO)ccc2N1C(=O)Cc1ccc2ccccc2c1` (stereo not given in full), for which the z-score in test [1] was -0.285; in test [2], 0.784; in test [3] it was -0.0575; in test [4], -0.564; in test [5], -2.04; in test [6], 1.1. In addition, the z-score was -0.62 (inactive) in test [7], -0.0209 in [8], -0.0374 in [9] and -0.0845 (inactive) in [10].

As to `[N-]=[N+]=Nc1ccccc1[C@H]1OC(c2ccc(OCCCO)cc2)=N[C@@]1(Cc1ccccc1)C(=O)N1CCOCC1`, the z-score in test [1] is -1.59; in test [2] it was 0.539; in [3], -1.12; in test [4], -2.4; in test [5], -3.94; in test [6], -0.273. The z-score is 0.598 (inactive) in [7], -1.09 in test [8], -2.67 in test [9] and -2.74 (inactive) in [10].

For the compound `CC(C)N1CC=CC23O[C@@H]4C=CCOC(=O)[C@@H]4[C@H]2C(=O)N(CCCCCO)[C@@H]3C1=O` (stereo not given in full), the z-score was 0.522 in test [1]; 1.45 in test [2]; -1.25 in test [3]; 1.01 in test [4]; 0.512 in [5]; -0.448 in [6]. Also, the z-score in test [7] was -0.709 (inactive); in test [8], 0.565; in test [9] it was -0.41; in test [10], 0.0829 (inactive).

Take `COc1ccc(C(O)C2C=CC3C(=O)N(C)C(=O)C3N2N(c2ccccc2)c2ccccc2)c2ccccc12` (stereo not given): the z-score was -0.303 in [1]; -1.6 in test [2]; 0.943 in test [3]; 0.149 in test [4]; 0.2 in [5]; -0.979 in [6]. Also, the z-score in test [7] was -0.14 (inactive); in test [8] it was 0.545; in [9] it was -0.67; in test [10], -0.738 (inactive).

Consider `CC[C@@H]1C=C(C(=O)O)[C@H](c2cccc3ccccc23)N1S(=O)(=O)c1ccc(C)cc1`, for which the z-score in test [1] is -1.17; in test [2], -0.101; in [3], 0.338; in [4], -0.585; in test [5] it was -0.392; in test [6] it was -0.384. Moreover, the z-score in [7] is 0.291 (inactive); in test [8] it was 1.17; in test [9], -1.16; in [10] it was -0.376 (inactive).

With `CCCCCCCCCCC(O)C1C=CC2C(=O)NC(=O)C2N1Nc1ccc(Cl)cc1Cl` (stereo not given), the z-score is -4.55 in [1]; 0.061 in [2]; -3.5 in test [3]; -3.8 in test [4]; -4.21 in [5]; -3.53 in test [6]. Further, the z-score in [7] is -0.354 (inactive); in test [8], -0.931; in test [9], -1.08; in [10] it was -1.52 (inactive).

On to `CCCNC(=O)[C@@]1(Sc2ccc(C)cc2)CC(=O)N(Cc2ccccc2C(F)(F)F)[C@@H]1c1ccc(CO)cc1I`, for which the z-score in [1] was -0.567; in test [2] it was 1.12; in test [3], -1.14; in test [4], -2.3; in test [5] it was -2.56; in test [6], -0.453. Also, the z-score was -1.02 (inactive) in test [7], -0.355 in test [8], -1.78 in test [9] and 0.821 (inactive) in test [10].

As to `O=C1N(CCS(=O)(=O)c2ccccc2)c2ccccc2[C@@H]2OC(c3ccc(OCCCO)cc3)=N[C@]12Cc1ccccc1`, the z-score in [1] is 0.661; in test [2], 1.33; in test [3], 0.993; in test [4], -2.75; in test [5], -1.58; in test [6], 0.637. Also, the z-score was 2.24 (inactive) in test [7], -0.407 in test [8], -0.989 in test [9] and -2.13 (inactive) in [10].

Take `COC(=O)C(CC#Cc1ccc2c(c1)[C@]1(C(=O)N2)[C@H](c2ccccc2OCCO)N2[C@H](c3ccccc3)[C@H](c3ccccc3)OC(=O)[C@H]2[C@@H]1C(=O)O)C(=O)OC`: the z-score in [1] is 1.45; in test [2], 0.0879; in test [3], 1.38; in [4], -2.37; in test [5], -2.41; in test [6] it was 1.11. The z-score in test [7] is -0.847 (inactive); in [8], -0.214; in [9] it was -0.197; in [10] it was 0.917 (inactive).

Regarding `OB1C=CCC(CCc2ccccc2)O1` (stereo not given), the z-score in test [1] was 0.345; in [2], 0.638; in test [3] it was 0.36; in test [4], 0.293; in [5], 0.364; in [6] it was 1.39. The z-score in test [7] was 0.244 (inactive); in [8] it was -0.855; in test [9], 0.954; in test [10] it was -1.01 (inactive).

With `COc1ccc([Si](C)(C)[C@H]2[C@H](CCO)O[C@@]3(C(=O)N(Cc4ccccc4)c4ccc(N5CCCCC5=O)cc43)[C@@H]2C)cc1`, the z-score in test [1] was -0.0531; in test [2], -0.627; in test [3], -3.62; in test [4], -2.03; in [5] it was -4.53; in [6], 2. In addition, the z-score in test [7] is 0.355 (inactive); in test [8], -0.781; in [9] it was 0.363; in test [10] it was -2.68 (inactive).

For `CC(C)(C)OC(=O)CC[C@@]1(C(=O)N2CCCCC2)N=C(c2ccc(OCCCO)cc2)O[C@@H]1c1ccccc1`, the z-score in test [1] is -0.637; in test [2] it was 0.452; in test [3], 0.644; in test [4], -1.99; in [5] it was -2.22; in test [6] it was 1.59. Moreover, the z-score in test [7] was 0.0803 (inactive); in test [8], -0.636; in test [9], 0.0287; in [10] it was 0.894 (inactive).

Take `O=C(CS)NCCCCCNC(=O)[C@@H]1C[C@@H]2C(=O)NCC(=O)N2[C@@H]1c1cccc(OCCO)c1`: the z-score in test [1] is 0.686; in [2] it was 0.45; in test [3], 0.938; in [4], 0.231; in test [5], 0.842; in [6] it was 1.85. For the same compound, the z-score is -0.102 (inactive) in [7], -0.738 in [8], -0.249 in [9] and -0.696 (inactive) in test [10].

Regarding `C=CC[C@]1(C(=O)N2CCOCC2)N=C(c2ccc(OCCCO)cc2)O[C@H]1c1ccccc1N=[N+]=[N-]`, the z-score in [1] is 0.0797; in test [2], 0.816; in test [3], -0.0586; in test [4] it was -0.094; in test [5] it was -1.8; in [6] it was 1.23. In addition, the z-score in test [7] is 1.17 (inactive); in [8], -0.733; in [9], -1.44; in [10], -0.441 (inactive).

Regarding `COC(=O)[C@@]1(Cc2ccc(OC)cc2)[C@H]2c3cc(C(=O)N4CCCC4)n(Cc4nc5ccccc5[nH]4)c3C[C@H]2CN1C(=O)c1ccccc1`, the z-score in [1] was -0.43; in test [2], 0.685; in test [3] it was -0.44; in [4], -2.01; in test [5] it was -2.35; in test [6], -0.128. The z-score in test [7] was -0.773 (inactive); in [8], -0.764; in test [9] it was -0.816; in test [10], 0.161 (inactive).

For `COC(=O)c1c(CC[C@@H](CO)NC(=O)N[C@@H](Cc2ccccc2)Cn2cc(-c3ccccn3)nn2)oc(C(=O)N2CCOCC2)c1C(=O)OC`, the z-score in [1] is 0.122; in test [2] it was 0.17; in [3], -1.31; in test [4], 0.527; in [5], 0.642; in [6], -0.105. Moreover, the z-score in test [7] is 0.0526 (inactive); in test [8], -0.652; in test [9], -0.0834; in [10], 0.765 (inactive).
